From PubChem
The list is not random: actives were taken first. Their share in the collection is about 21%.
Pf growth 48h: inhibits P. falciparum growth in the first generation, 48 h; P. falciparum luciferase growth in erythrocytes, 48 h; Potency, µM (top dose mostly 28.7 µM), for inactives: at the top dose activity change, negative = inhibition, most hits filed as inhibitors; actives 5.9% (n = 310,000); AID 504832; further: potency means the concentration at half of the fitted maximal effect; on the % scale 0 is the no-effect control and ±100 the full control effect
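Here the parasites carry a stable luciferase gene and grow inside erythrocytes in Albumax-based RPMI medium with compound for one erythrocytic cycle. Activity is scored as loss of luminescent signal.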
Pf growth 96h: P. falciparum growth inhibition at 96 hours | P. falciparum luciferase reporter growth, 96 h | Potency, µM (titrated, usually from 28.7 µM), for inactives: at the top dose activity change, negative = inhibition, usual class: inhibitors | actives 6.9% (n = 320,000) | AID 504834; further: potency means the concentration at half of the fitted maximal effect; on the % scale 0 is the no-effect control and ±100 the full control effect
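Luminescence readout: decreased luciferase signal marks inhibited growth of reporter-expressing P. falciparum in infected red cells (2% hematocrit, 0.05% parasitemia final), exposed to compound two generations (96 h, 37 C, 5% CO2).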
Shiga inhibitor: blocks Shiga toxin action in Vero cells; Vero cells, Shiga toxin protein synthesis inhibition reporter; inhibition, % at 38.7 µM; actives 9.2% (n = 290,000); AID 2315; in the data active means inhibition mostly above about 28%, no sharp cut-off; inactive means mostly below about 43%; further: 0% is about no effect
Cycloheximide cs: affects cycloheximide protein synthesis inhibition readout, counter-screen; max response, %; actives 12% (n = 300,000); cell reporter, cycloheximide protein synthesis inhibition counterscreen; in the data active means max response mostly above about 13%, no sharp cut-off; inactive means mostly below about 14%; further: read at 38.3 µM for the half of the compounds with a filed dose; 0% is about no effect
SARS PLP yeast: SARS-CoV PLP inhibition in yeast; actives 0.19% (n = 330,000); Potency, µM (top dose mostly 32.9 µM), for the others: at the highest dose activity, positive = growth rescue, most hits filed as activators; AID 485353; S. cerevisiae expressing SARS-CoV PLpro, growth rescue; calls by dose curve; further: potency means the concentration at half of the fitted maximal effect; 0% is about no effect; nearly all actives have a fitted effect of over 55% in size
NS1 inh: inhibitors of influenza NS1 protein function. Potency, µM (titrated, usually from 46.1 µM), for the others: at the highest dose activity, positive = more growth. actives 0.4% (n = 270,000). AID 2326; calls by dose curve; further: potency means the concentration at half of the fitted maximal effect; actives are rising curves; nearly all actives have a fitted effect of over 50% in size
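OD600 was taken as the measure of yeast growth restored by compound in an NS1-expressing S. cerevisiae strain. Cells had been washed out of glucose medium and diluted 1:100 into galactose -URA medium, pH 6.0.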
An asterisk follows results filed as active; ? = inconclusive; . = no result given; + = active, no number; [ ] = dose if it differs, or a comment. Unless noted, the call rests on the fitted dose curve; in most records, active means well fitted inhibition curve with a large enough effect; inconclusive means small, poorly fitted or top-dose-only effect, or another doubt; inactive means no such curve, though single readings can be large or run the other way.

SMILES | Pf growth 48h | Pf growth 96h | Shiga inhibitor | Cycloheximide cs | SARS PLP yeast | NS1 inh
O=C(N/N=C/C=C/c1ccc(Br)cc1)C(O)c1ccccc1 (stereo not drawn) | -0.9% | 22.6% | 0.3 | -4.2 | 8.9% | 3.4%
CCN(CC)S(=O)(=O)c1ccc2oc(C(=O)N3CCCCCC3)c(C)c2c1 | 13.1µM* | -4.8% | -16.1 | -1.7 | -5.7% | -40.6%
CC(=O)Cc1nsc(NC(=O)c2cccs2)n1 | 34.1% | 18.0% | 15.9 | 30.7* | -4.7% | -68.9%
Cc1onc(-c2c(F)cccc2Cl)c1C(N)=S | ? | 34.2% | -8.3 | -2.7 | 0.6% | .
CCOC(=O)N1CCN(CC(O)COc2cc(C)cc(C)c2)CC1 (stereo not drawn) | 1.2% | 1.9% | -11.2 | -6.8 | 1.5% | -0.5%
CCOc1cc(NC(=S)NCCCN2CCOCC2)c(OCC)cc1NC(=O)CC(C)C | 14.6% | 335.5% | -22.4 | -3.4 | -0.5% | 0.6%
Cc1c(C(=O)Nc2ccccc2-c2ccccc2)cccc1[N+](=O)[O-] | -3.4% | -8.2% | -15.8 | -2.1 | 3.9% | 2.4%
O=C(CCCN1CCC(n2c(=O)[nH]c3ccccc32)CC1)c1ccc(F)cc1 | 0.809µM* | 10.4µM* | . | . | . | .
CCOc1ccc(NC(=O)C(C)NS(=O)(=O)c2ccc(NC(C)=O)cc2)cc1 (stereo not drawn) | -7.7% | 31.6% | -10.0 | -1.7 | -3.7% | .
CC(C)Sc1nc2ncnc(N)c2[nH]1 | -21.9% | -19.8% | -16.4 | -0.8 | 2.4% | .
C=CCn1c(=N)c(C(=O)NCCCOC)cc2c(=O)n3cc(C)ccc3nc21 | 13.0% | 7.38µM* | -4.3 | -2.6 | -3.1% | 1.9%
CCOc1cc(/C=N/Nc2nc(=O)[nH]nc2C)ccc1O | 2.33µM* | 17.3% | 71.1* | 42.8* | -0.1% | .
CN(Cc1ccccc1)/C(=N/O)c1cccc(Cl)c1 | -5.2% | -12.9% | -0.7 | 0.2 | -1.7% | -4.4%
O=[N+]([O-])c1ccc(-n2nnnc2CN2CCOCC2)cc1 | 3.1% | 6.57µM* | -7.9 | -3.3 | 1.8% | 4.5%
CCn1cnc2cc(NCc3nc4ccccc4n3C)ccc21 | 104.1% | 2.6% | 59.0* | 26.0* | -6.3% | -4.2%
COc1ccc(-c2nc3n(c2C)Cc2ccccc2-3)cc1 | 111.1% | 31.4% | 129.6* | 39.1* | -0.7% | -7.6%
CN1CCC(=O)N([C@H](CO)c2ccccc2)CC1 | 11.3% | 53.6% | 15.3 | 18.1* | 1.5% | -13.4%
COc1cccc(NC(=O)COc2ccc(Br)c(C)c2)c1 | 23.9% | -6.1% | 10.4 | 11.6* | -12.6% | -47.4%
COc1cc2c(cc1OC)C(c1ccc(Br)cc1)CC(=O)N2 (stereo not drawn) | 8.3% | 5.22µM* | -6.5 | -3.1 | 5.9% | -4.3%
CC(=O)C1=C(C)Nc2ncnn2C1c1cccc(OCc2ccccc2)c1 (stereo not drawn) | 10.4µM* | 0.0% | -6.0 | -3.5 | -2.0% | -2.5%
COCNc1nc(OCC#N)nc(N(C)C)n1 | 28.7% | ? | -5.5 | -2.0 | -0.3% | 4.1%
C=C(C)C1CC=C(C)/C(=N/NC(=O)c2ccoc2C)C1 (stereo not drawn) | 16.5% | -1.1% | + | 65.5* | -4.7% | -1.7%
COc1ccccc1-n1c(SCC(=O)O)nc2c(sc(=S)n2-c2ccc(C)c(C)c2)c1=O | -1.7% | ? | -15.9 | -1.8 | -0.3% | ?
O=C(NNC1CC(=O)N(c2ccccc2)C1=O)c1ccco1 (stereo not drawn) | 4.8% | ? | 16.8 | 3.8 | 1.0% | 9.1%
CCC(=O)Nc1nnc(CSCc2ccccc2)s1 | -2.3% | 11.3% | 10.7 | 6.1 | -4.4% | -6.7%
SMILES | Pf growth 48h | Pf growth 96h | Shiga inhibitor | Cycloheximide cs | SARS PLP yeast | NS1 inh
CCOC(=O)C1CCCN(c2ccc(NC(=O)c3snc4c(=O)[nH]cnc34)cc2)C1 (stereo not drawn) | ? | . | 29.7 | 4.4 | -1.6% | 6.3%
COc1ccc(-c2cnn3c4c(c(C)nc23)CCN4C(C)C)cc1OC | 62.2% | 53.8% | 47.0* | 26.8* | -1.7% | 3.1%
Cc1ccc(N(C)S(=O)(=O)c2ccc3c(c2)NC(=O)C(C)S3)cc1 (stereo not drawn) | 3.29µM* | ? | -6.8 | 9.4 | 4.0% | 19.4%
CC(C(=O)N1CCN(C(=O)c2ccco2)CC1)N1C(=O)NC2(CCCCC2C)C1=O (stereo not drawn) | -4.8% | -22.4% | . | . | 1.9% | .
COc1ccc(C(=O)COC(=O)c2cc(C)no2)c(OC)c1 | -13.6% | 0.4% | . | . | 4.2% | .
Cc1ccc2oc(=O)n(CC(=O)OCCC(C)C)c2c1 | -4.6% | 3.3% | 13.6 | -2.7 | -5.3% | 0.5%
COc1ccc(C(=O)c2sc3nc(-c4ccccc4)ccc3c2N)cc1 | -12.4% | -20.4% | 26.6 | 2.4 | 0.8% | -7.3%
COCCNC(=S)N1CCc2cc(OC)c(OC)cc2C1COc1cc(C)cc(C)c1 (stereo not drawn) | 11.7µM* | ? | -10.5 | -1.3 | 12.6% | 7.2%
O=C(c1cc(F)ccc1F)N1CCC(N2CCC(C(=O)N3CCCC3)CC2)CC1 | -16.9% | 14.9% | 2.5 | 17.3* | -2.4% | 4.9%
O=C(NCc1cccnc1)c1ccc(NS(=O)(=O)c2ccc(F)cc2)cc1 | ? | 6.57µM* | 15.9 | -2.7 | -5.2% | -10.7%
COc1cc(NC(=O)Nc2ccc3c(c2)OCO3)cc(OC)c1OC | 10.7% | 0.4% | 44.2 | 11.0 | 0.4% | .
CCOc1ccccc1OCC(=O)OC(C)C(=O)Nc1ncc(Cl)cc1Cl (stereo not drawn) | -12.2% | -16.2% | . | . | 3.4% | .
Cc1cc(C)n2nc(C(=O)N3CCN(c4ccc([N+](=O)[O-])cc4)CC3)nc2n1 | ? | 5.86µM* | 15.4 | -3.2 | -0.4% | .
CCN1C(=O)c2ccccc2S(=O)(=O)c2ccc(C(=O)NCc3cccnc3)cc21 | ? | ? | 0.7 | -4.8 | -0.4% | -19.9%
O=C(NC(=S)Nc1ccc2c(c1)OCCO2)c1ccccc1 | -10.4% | 15.5% | 73.2* | 55.4* | -20.8% | -38.0%
COC(=O)Nc1nnc(-c2ccc(OC)cc2)s1 | 164.3% | 255.6% | 101.5* | 29.6* | -2.1% | -11.2%
COCCN(Cc1cc2cc(C)ccc2[nH]c1=O)S(=O)(=O)c1ccc(Cl)cc1 | -11.3% | 7.1% | -2.6 | -1.1 | 7.0% | 9.0%
CC(C)C(=O)Nc1cc(=O)[nH]c2ncnn12 | 9.7% | -2.4%[5.75 µM] | 14.1 | -1.7 | 0.0% | 8.8%
Cc1nn(-c2ccc(C(=O)O)cc2)c(C)c1Cl | 52.6% | 34.5% | 57.6* | 25.2* | -2.8% | -3.9%
COc1ccc(NC(=S)NCCc2ccccc2)c(C)c1 | ? | 14.7µM* | 1.0 | 8.9 | -7.0% | -4.1%
COc1ccccc1-n1c(CCC(=O)O)ccc1-c1ccccc1 | 0.9% | 1.8% | 35.8* | 31.9* | -6.8% | 4.6%
COc1ccc(Cn2nnnc2C(c2cc(OC)ccc2OC)N2CCC(C(N)=O)CC2)cc1 (stereo not drawn) | -9.7% | ? | 9.3 | 4.4 | -6.7% | -11.9%
CCN(CC(=O)NCc1ccc(F)cc1)C(=O)/C=C/c1ccc(OC)c(S(=O)(=O)NC(C)C)c1 | ? | ? | -5.5 | -7.2 | -0.6% | -5.0%
